Measured values: PubChem BioAssay (Tox21)
Inconclusive results are not listed. The source made the active and inactive calls. Unless noted, calls follow the shape of the full dose curve.

How the values were obtained:
[1] = Nuclear factor erythroid 2-related factor 2/antioxidant responsive element (Nrf2/ARE) small molecule agonists: qHTS cell viability counter screen in human keratinocytes (AID 1919968; active = well fitted cell-killing curve with a large enough effect in the repeat runs; also: nearly all actives have a fitted effect of over 55% in size)
Procedure, shortened: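 Cytotoxicity was multiplexed with the Nrf2/ARE luciferase assay in the same wells. Stably transfected HaCaT keratinocytes were treated with test compounds for 23 h at 37 C. Cell viability was then measured by CellTiter-Fluor fluorescence.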

[2] = biological target: Gonadotropin-releasing hormone receptor (Homo sapiens) (UniProt P30968); test: Human gonadotropin-releasing hormone receptor (GnRHR) small molecule agonists, calcium flux assay in GnRHR-HEK293 cells (AID 1920063); also: nearly all actives have a fitted effect of over 35% in size
Gonadotropin-releasing hormone receptor (Homo sapiens), sequence (P30968 whole entry, looked up): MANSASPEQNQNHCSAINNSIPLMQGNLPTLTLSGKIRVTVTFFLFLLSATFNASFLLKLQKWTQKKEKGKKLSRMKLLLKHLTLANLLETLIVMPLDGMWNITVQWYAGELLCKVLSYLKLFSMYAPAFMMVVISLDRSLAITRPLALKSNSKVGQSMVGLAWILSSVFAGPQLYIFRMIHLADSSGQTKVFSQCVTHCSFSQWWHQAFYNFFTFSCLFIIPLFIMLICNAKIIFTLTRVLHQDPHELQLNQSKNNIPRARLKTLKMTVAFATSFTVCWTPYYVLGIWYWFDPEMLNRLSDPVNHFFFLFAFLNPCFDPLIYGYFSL
Procedure, shortened: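 Agonist activity was measured as intracellular calcium flux in HEK293 cells engineered to stably express human GnRHR. After dye loading for 1 hour at 37 C, compounds in DMSO were added and fluorescence was followed for 3 minutes.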

[3] = G protein-coupled receptor (GPCR) small molecule agonists, calcium flux assay: HEK293 wild type cell line counter screen (AID 1920065)
Procedure, shortened: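 Seed cells, incubate 18 h (37 C, 5% CO2); add calcium dye, 1 h at 37 C; pin-transfer compounds, ATP control or DMSO; read fluorescence 480/540 nm each second for 3 min.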

[4] = p53 small molecule agonists, cell-based qHTS assay with human liver microsomes (AID 1963577)
Procedure, shortened: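 Cells carrying a p53-responsive bla reporter were rested 5 h (37 C, 5% CO2) before compound transfer. Human liver microsomes plus NADPH, 0.5 mg/mL final apiece, supplied metabolism during the 16 h 37 C exposure.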

[5] = p53 small molecule agonists, cell-based qHTS assay with rat liver microsomes (AID 1963578)
Procedure, shortened: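 Fluorescence from a beta-lactamase reporter under a p53 response element was measured after cells had been incubated 16 h at 37 C with test compound and rat liver microsomes plus NADPH (0.5 mg/mL final each).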

[6] = p53 small molecule agonists, cell-based qHTS assay with human liver microsomes: qHTS cell viability counter screen (AID 1963579); also: nearly all actives have a fitted effect of over 45% in size
Procedure, shortened: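 Seed p53RE-bla cells at 4,000 per well; incubate 5 h at 37 C; add compound, human liver microsomes and NADPH; incubate 16 h at 37 C; add CellTiter-Glo; after 30 min at room temperature, read luminescence.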

[7] = p53 small molecule agonists, cell-based qHTS assay with rat liver microsomes: qHTS cell viability counter screen (AID 1963580); also: nearly all actives have a fitted effect of over 45% in size
Procedure, shortened: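 Rat liver microsome (0.5 mg/mL final) and NADPH (0.5 mg/mL final) co-incubation with compounds for 16 h at 37 C on HCT-116 p53RE-bla cells; cytotoxicity taken from intracellular ATP luminescence.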

[8] = p53 small molecule agonists, cell-based qHTS assay (AID 1963582; active = well fitted activation curve with a large enough effect in the signal ratio in the repeat runs, not every such curve was filed as active; the % refers to the signal ratio)
Procedure, shortened: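 Cells carrying a p53-responsive bla reporter are treated with test compounds for 16 h at 37 C; beta-lactamase activity is then detected with LiveBLAzer B/G FRET substrate after 2 h at room temperature.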

[9] = biological target: 5-hydroxytryptamine receptor 2A (Homo sapiens) (UniProt P28223); test: 5-hydroxytryptamine receptor 2A (HTR2A) small molecule antagonists, cell-based qHTS assay (AID 1963586); also: nearly all actives have a fitted effect of over 45% in size
5-hydroxytryptamine receptor 2A (Homo sapiens), sequence (P28223 whole entry, looked up): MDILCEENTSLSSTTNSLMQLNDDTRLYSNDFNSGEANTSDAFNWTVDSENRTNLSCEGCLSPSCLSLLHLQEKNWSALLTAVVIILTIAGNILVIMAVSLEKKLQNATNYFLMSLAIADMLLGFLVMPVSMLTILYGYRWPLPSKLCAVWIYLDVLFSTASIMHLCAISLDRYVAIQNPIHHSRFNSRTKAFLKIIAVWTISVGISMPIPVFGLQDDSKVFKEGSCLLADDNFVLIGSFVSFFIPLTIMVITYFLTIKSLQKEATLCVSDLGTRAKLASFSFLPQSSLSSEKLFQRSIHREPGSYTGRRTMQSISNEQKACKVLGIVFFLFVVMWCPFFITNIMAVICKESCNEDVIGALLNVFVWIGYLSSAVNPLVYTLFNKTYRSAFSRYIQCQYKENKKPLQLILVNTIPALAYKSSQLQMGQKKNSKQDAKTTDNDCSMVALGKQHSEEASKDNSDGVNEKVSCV
Procedure, shortened: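 CHO cells stably expressing human HTR2A were plated for 18 h at 37 C, then loaded with calcium dye for 1 h. Compounds were preincubated 5 min at room temperature before DOI (4 nM solution) was added. Kinetic fluorescence was read for 3 min.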

[10] = biological target: Muscarinic acetylcholine receptor M1 (Homo sapiens) (UniProt P11229); test: Cholinergic receptor muscarinic 1 (CHRM1) small molecule agonists, cell-based qHTS assay (AID 1963589); also: nearly all actives have a fitted effect of over 35% in size
Muscarinic acetylcholine receptor M1 (Homo sapiens), sequence (P11229 whole entry, looked up): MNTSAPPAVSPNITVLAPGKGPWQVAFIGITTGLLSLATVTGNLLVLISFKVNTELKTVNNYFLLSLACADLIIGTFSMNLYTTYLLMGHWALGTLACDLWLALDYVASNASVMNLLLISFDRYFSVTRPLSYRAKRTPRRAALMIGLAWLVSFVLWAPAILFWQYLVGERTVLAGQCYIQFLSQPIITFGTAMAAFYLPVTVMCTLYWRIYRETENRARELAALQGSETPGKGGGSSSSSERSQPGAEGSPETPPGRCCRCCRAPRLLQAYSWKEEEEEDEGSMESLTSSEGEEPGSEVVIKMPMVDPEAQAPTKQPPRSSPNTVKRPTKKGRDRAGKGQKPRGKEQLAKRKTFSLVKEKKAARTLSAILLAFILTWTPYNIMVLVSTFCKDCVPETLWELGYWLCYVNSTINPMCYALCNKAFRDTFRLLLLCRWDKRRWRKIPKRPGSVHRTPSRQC
Procedure, shortened: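 Cells were plated and incubated 18 h at 37 C/5% CO2, loaded with calcium dye for 1 h at 37 C, then treated with compounds in DMSO. Fluorescence was recorded kinetically at 1 sec intervals.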

[11] = cAMP Responsive Elements (CRE) small molecule agonists, cell-based qHTS assay (AID 1963590)
Procedure, shortened: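 Cells carrying a CRE-driven beta-lactamase reporter (HEK 293T) are seeded, incubated overnight (18 h), and treated with test compounds for 3 h at 37 C; reporter activity is then detected with a FRET substrate after 2 h at room temperature.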

[12] = cAMP Responsive Elements (CRE) small molecule antagonists, cell-based qHTS assay (AID 1963591; active = well fitted inhibition curve with a large enough effect in the signal ratio in the repeat runs, not every such curve was filed as active; the % refers to the signal ratio)
Procedure, shortened: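 Cells (CRE-bla HEK 293T, DMEM with 10% dialyzed FBS and 25 mM HEPES) are seeded and incubated 18 h. Compounds are added with NKH477 agonist at 0.25 uM final for 3 h, then FRET substrate for 2 h.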

[13] = biological target: Beta-2 adrenergic receptor (Homo sapiens) (UniProt P07550); test: Adrenergic beta2 receptor (ADRB2) small molecule antagonists, cell-based qHTS assay (AID 1963592); also: series mostly up to about 92 µM; nearly all actives have a fitted effect of over 50% in size
Beta-2 adrenergic receptor (Homo sapiens), sequence (P07550 whole entry, looked up): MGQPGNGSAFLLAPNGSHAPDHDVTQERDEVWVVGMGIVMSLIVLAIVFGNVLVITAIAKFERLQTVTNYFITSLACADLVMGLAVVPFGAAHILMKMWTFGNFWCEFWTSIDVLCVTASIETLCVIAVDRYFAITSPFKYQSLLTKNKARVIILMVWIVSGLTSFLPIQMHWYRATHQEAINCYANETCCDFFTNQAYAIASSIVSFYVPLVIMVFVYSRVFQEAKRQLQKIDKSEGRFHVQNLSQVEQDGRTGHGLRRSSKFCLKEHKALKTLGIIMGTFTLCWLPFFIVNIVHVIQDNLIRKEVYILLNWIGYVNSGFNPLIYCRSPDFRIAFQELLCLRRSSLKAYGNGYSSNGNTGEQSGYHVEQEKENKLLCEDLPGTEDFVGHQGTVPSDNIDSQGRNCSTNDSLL
Procedure, shortened: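 Assay format: CHO-ADRB2 cells, 18-20hr seeding at 37C/5% CO2, then compound plus 1nM isoproterenol agonist mix for 0.5hr RT. Homogeneous time-resolved fluorescence cAMP detection after 1hr, expressed as 665/615 nm ratio.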

[14] = biological target: D(2) dopamine receptor (Homo sapiens) (UniProt P14416); test: Dopamine D2 receptor (DRD2) small molecule agonists, cell-based qHTS assay (AID 1963594); also: nearly all actives have a fitted effect of over 35% in size
D(2) dopamine receptor (Homo sapiens), sequence (P14416 whole entry, looked up): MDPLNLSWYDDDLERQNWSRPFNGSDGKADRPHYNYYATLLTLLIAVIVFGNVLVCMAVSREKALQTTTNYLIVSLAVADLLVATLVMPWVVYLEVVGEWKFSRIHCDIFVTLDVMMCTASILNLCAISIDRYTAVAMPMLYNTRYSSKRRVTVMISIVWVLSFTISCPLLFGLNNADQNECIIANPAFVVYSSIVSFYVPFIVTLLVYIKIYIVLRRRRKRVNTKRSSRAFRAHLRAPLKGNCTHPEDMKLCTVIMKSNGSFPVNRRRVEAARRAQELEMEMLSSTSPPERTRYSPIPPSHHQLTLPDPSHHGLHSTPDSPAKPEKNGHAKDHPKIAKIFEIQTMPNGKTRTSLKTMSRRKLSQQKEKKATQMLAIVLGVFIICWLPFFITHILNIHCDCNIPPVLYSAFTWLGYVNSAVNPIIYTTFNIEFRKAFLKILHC
Procedure, shortened: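 cAMP accumulation in DRD2-HEK293 cells measured by HTRF after 1 h detection; compounds added 10 min before NKH477 (200nM […]) forskolin-analogue stimulation, 30 min at room temperature, with Ro20-1724 present at 0.1 mM final.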

[15] = biological target: D(2) dopamine receptor (Homo sapiens) (UniProt P14416); test: Dopamine D2 receptor (DRD2) small molecule antagonists, cell-based qHTS assay (AID 1963595; active = well fitted inhibition curve with a large enough effect in the signal ratio in the repeat runs, with a control signal flat; the % refers to the signal ratio)
Procedure, shortened: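 Antagonist mode in DRD2-HEK293 cells: after compound addition with 0.1 mM Ro20-1724, cells received quinpirole (12 nM) and NKH477 (200 nM) for 30 min at room temperature; HTRF cAMP read after 1 h detection.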

[16] = p53 small molecule agonists, cell-based qHTS assay: qHTS cell viability counter screen (AID 1963581); also: nearly all actives have a fitted effect of over 45% in size
Procedure, shortened: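 Viability was counter-screened in parallel with the p53 agonist reporter by measuring intracellular ATP luminescence in the same HCT-116 p53RE-bla wells after 16 h compound treatment at 37 C.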

[17] = biological target: 5-hydroxytryptamine receptor 2A (Homo sapiens) (UniProt P28223); test: 5-hydroxytryptamine receptor 2A (HTR2A) small molecule agonists, cell-based qHTS assay (AID 1963587); also: nearly all actives have a fitted effect of over 30% in size
Procedure, shortened: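 Kinetic calcium-flux fluorescence (2 min, 1 sec intervals) after compound addition in agonist mode. HTR2A-CHO cells were cultured 18 h, then dye-loaded 1 h at 37 C.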

[18] = biological target: Muscarinic acetylcholine receptor M1 (Homo sapiens) (UniProt P11229); test: Cholinergic receptor muscarinic 1 (CHRM1) small molecule antagonists, cell-based qHTS assay (AID 1963588); also: nearly all actives have a fitted effect of over 40% in size
Procedure, shortened: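 Compounds were tested at 15 concentrations in three independent runs. Dye-loaded CHRM1-CHO cells were exposed 5 min at room temperature before stimulation by acetylcholine added at 50nM. Intracellular calcium was read kinetically on FDSS for 3 min.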

[19] = biological target: Beta-2 adrenergic receptor (Homo sapiens) (UniProt P07550); test: Adrenergic beta2 receptor (ADRB2) small molecule agonists, cell-based qHTS assay (AID 1963593);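 also: CHO cells stably overexpressing human ADRB2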
Procedure, shortened: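 CHO cells stably over-expressing ADRB2 were plated overnight at 37C, then dosed with compounds plus a stimulation mix containing 100uM IBMX and 25uM Ro-20-1724 for 0.5hr at room temperature. cAMP was measured by HTRF competition, 1hr.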

Measured: Potency

CCCCC(CC)CNC(=O)CC(C)OC(=O)CCC(=O)O (stereo not drawn)
inactive: [1] | [2] | [3] | [4] | [5] | [6] | [7] | [8] | [9] | [10] | [11] | [12] | [13] | [14] | [15]

CC(=O)Nc1ccccc1O
inactive: [1] | [2] | [3] | [4] | [5] | [6] | [7] | [16] | [8] | [9] | [17] | [18] | [10] | [11] | [12] | [13] | [19] | [14] | [15]

Cc1c(N)cccc1N
inactive: [1] | [2] | [3] | [6] | [16] | [9] | [17] | [18] | [10] | [11] | [12] | [14] | [15]

Nc1ccn([C@H]2CS[C@@H](CO)O2)c(=O)n1
inactive: [1] | [2] | [3] | [4] | [6] | [7] | [16] | [8] | [11] | [12] | [13] | [19] | [14] | [15]

C=C(C)[C@@H]1CC=C(C)CC1
inactive: [1] | [2] | [3] | [4] | [5] | [6] | [16] | [8] | [9] | [17] | [18] | [11] | [12] | [13] | [19] | [14] | [15]

Cc1ccc(C(C)C)cc2c(C)ccc1-2
inactive: [1] | [2] | [3] | [6] | [7] | [16] | [9] | [17] | [18] | [10] | [12] | [13] | [14] | [15]

CCC(C)(C)C1CCC(O)CC1 (stereo not drawn)
inactive: [1] | [2] | [3] | [4] | [5] | [6] | [8] | [9] | [17] | [18] | [10] | [11] | [12] | [13] | [14] | [15]

O=C(O)c1ccccc1C(=O)OCc1ccccc1
inactive: [1] | [2] | [3] | [4] | [5] | [6] | [7] | [16] | [8] | [17] | [18] | [12] | [13] | [14] | [15]
